Reference: ChEMBL document CHEMBL3988442, “University of Dundee, Small-Polar-MMV Screening Library” (2021)
The campaign covered roughly 38,000 compounds. About 1,200 (3.2%) showed an effect of 50% or more. The median lay at about -58%. This excerpt belongs to a sample that is enriched for strong results.

Each compound was assayed on Plasmodium falciparum (assay: Calibr Malaria Delayed Death Assay SOP). Conditions: concentration 4.99e-06 (unit not given; other assays of the set use mol/L).
Assay type: functional, organism-based
Design: scale not given: in the data most compounds retested in dose-response had high values

SMILES	Percent Effect [%]
C[C@@H]1CN(C(=O)c2cccc(F)c2)C[C@]12CCN(c1ccsc1)C2=O	-98.41
COc1ccc(C(C)NCc2scnc2C)cc1Cn1cccn1 (stereo unspecified)	-18.73
Cc1cc(CN2CCCC2)cc(Oc2ccc3c(c2)CC(CN)O3)c1 (stereo unspecified)	26.4
Cc1cc(C)c2nc(CN3CC[C@@H](O)C3)cc(O)c2c1	-11.32
c1cncc(CN2CCCC3(COCCN(c4cncnc4)C3)C2)c1 (stereo unspecified)	-38.46
CCC(CO)N(C/C(C)=C/c1ccco1)Cc1ccco1 (stereo unspecified)	-44.13
Cc1ccc(-c2n[nH]cc2CNCC2CCS(=O)(=O)C2)o1 (stereo unspecified)	-9.681
CSCC[C@H](NC(=O)CCn1ccc2c(Cl)cccc21)C(=O)O	-54.73
CC(=O)N1CCC2(CC1)C(=O)N(c1cccnc1)c1ccc(F)cc12	-45.42
CC(C)[C@H]1CN(c2ccncc2)C[C@@H]1NS(=O)(=O)N(C)C	-51.73
CNC(=O)c1ccc(C(=O)N2CCCC(n3ccnc3C)C2)cn1 (stereo unspecified)	-171.6
O=C(N1CCCC(n2cncn2)C1)C1(c2ccc(Cl)cc2)CCC1 (stereo unspecified)	-26.48
CCn1nccc1CNc1nc(N)nc2c1nc(C)n2C	-33.19
COc1ccc(Cl)cc1NC(=O)N1CCc2nc(NC(C)=O)sc2C1	-92.85
CCc1ncc(C(=O)N(C)CCc2nc3cc(OC)ccc3[nH]2)cn1	-128
CCOC1CCN(C(=O)c2ccc(-n3ncc(C#N)c3N)cc2)CC1	-36.9
Cc1ccc(S(=O)(=O)Cc2nnc(C)n2C)cc1	-134.3
CC(=O)NCC1CCCN(Cc2nc(Cc3ccccc3F)no2)C1 (stereo unspecified)	-62.96
CSCc1cc(F)ccc1CNCc1ccncc1	-80.12
Cc1nc[nH]c1CN1CCCN(c2nc3ccccc3s2)CC1	54.13
COc1cccc(CCC(=O)N2CCCCC2Cn2cccn2)c1 (stereo unspecified)	-142.5
C[C@@H]1CN(S(=O)(=O)c2ccc(F)cc2Cl)C[C@]1(C)O	-40.08

SMILES	Percent Effect [%]
CC(C)N1CCCC(C(=O)NCCc2csc(-c3ccncc3)n2)C1 (stereo unspecified)	-80.76
CN(C)CC1(O)CCN(S(=O)(=O)c2ccc(Cl)cc2)C1 (stereo unspecified)	40.17
CCc1ccsc1C(=O)NC(C#N)CC(C)C (stereo unspecified)	-81.49
CCOc1ccc(CN2CCN(C(=O)c3cc(C4CC4)[nH]n3)CC2)cc1	-17.17
O=C(Nc1ccccc1)N1C[C@H]2C[C@H](C(=O)N3CCOCC3)[C@@H](C1)O2	-95.7
CN(C)C(CNS(=O)(=O)c1cc(F)ccc1F)c1cccn1C (stereo unspecified)	52.76
CN(CC1CCN(CCO)CC1)CC(O)c1ccc(F)c(F)c1 (stereo unspecified)	76.36
COCCSCC(=O)NCc1ccc(N(C)C)cc1	-84.72
CCOc1ccc2nc(CN3CCOC(CN)C3)ccc2c1 (stereo unspecified)	-11.41
Cc1nc(CN2CCC3(CC2)C(=O)N(C)CCN3C)cs1.O=C(O)C(F)(F)F.O=C(O)C(F)(F)F.O=C(O)C(F)(F)F	-106.3
O=C(c1ccc(=O)[nH]c1)N1C[C@@H]2CC[C@H](C1)N(Cc1ccccc1)C2	-23.45
Cc1cnc(C(=O)N2CCCC(n3cccn3)C2)cn1 (stereo unspecified)	-66.69
NC(=O)N1Cc2nccn2CC(Cn2ncccc2=O)C1 (stereo unspecified)	-152.6
Cc1ccc(S(=O)(=O)CCC(=O)N(C)Cc2cnn(C)c2)cc1	-22.92
Fc1ccc(CNC2CCN(CCc3ccncc3)CC2)cc1F	89.24
COc1ncccc1NC(=O)NC(C)c1nncn1C (stereo unspecified)	-34.42
O=C1CNc2ncnc(Nc3cnn(Cc4cccc(F)c4)c3)c2N1	-137.4
COc1cc2nc(NCc3scnc3C)nc(N)c2cc1OC	89.32
COc1ccc(NC2CCCN(Cc3cnc(N(C)C)s3)C2)cc1OC (stereo unspecified)	-57.98
CNC(=O)c1cn2cc(-c3cccc(Cl)c3)n(CC=C(C)C)c(=O)c2n1	56.44
CCn1cc(NC(=O)C2CCN(Cc3ccccc3)CC2)cn1	-64.73
CC(OCC1CC1)C(=O)NCCC(=O)Nc1ccccn1 (stereo unspecified)	-13.51

SMILES	Percent Effect [%]
CCCn1ncc(CN2CCCCC2CCCOC)c1C (stereo unspecified)	-4.874
Cc1nc(CN2CC[C@@H](OCC3CC3)[C@@H]2Cc2cccnc2)cs1.O=C(O)C(F)(F)F.O=C(O)C(F)(F)F	6.851
CCN1CCC(CNS(=O)(=O)N2CCc3ccccc3C2)C1 (stereo unspecified)	54.33
O=S(=O)(C1CC1)N1CCC2(COCc3cnc(NCC4CC4)nc32)C1 (stereo unspecified)	-35.4
Cc1ccc(C(CNCc2ccc(C#N)cc2)N2CCOCC2)s1 (stereo unspecified)	50.98
Cc1ccc(CN2CCC3(CC2)CCN(Cc2ccco2)CC3)cc1.O=C(O)C(F)(F)F.O=C(O)C(F)(F)F	91.42
COc1ccc(CCC2CCCCN2)cc1OC (stereo unspecified)	-120.3
CN1CCN(S(=O)(=O)NCC2COc3ccccc3C2)CC1 (stereo unspecified)	-15.69
COc1ccc(C)cc1CN1CCN(Cc2nccn2C)CC1	-87.98
CCn1ccnc1C1CCN(Cc2cccc(C)n2)CC1	-98.55
O=C(Cn1ccc2sccc2c1=O)NCCC1=CCCCC1	-67.23
Cc1ccc(CN2CC[C@@]3(O)CCN(S(=O)(=O)N(C)C)C[C@H]3C2)cc1C	52.24
CC(C)c1nn(C)c(N2CCOCC2)c1CNCc1cscn1	-74.61
Cc1noc2nc(C3CC3)c(Cl)c(C(=O)O)c12	-135.9
c1ccc(-c2nc3c(c(NCCCn4cncn4)n2)CCNCC3)nc1	-4.332
Cc1nc(NCc2ccc(C)o2)cc(C2CCNCC2)n1	-133.8
O[C@H]1[C@H](n2cc(CN3CCCC3)nn2)c2ccccc2C12CCNCC2	62.81
CCn1ccnc1CN(C)C(=O)Cn1ccc2ccccc2c1=O	-48.52
CN1CCC(CCNC(=O)N2CCN(Cc3ccon3)CC2)CC1	-51.38
COc1ccc(C)cc1NC(=O)Nc1cnc(N2CCOCC2)nc1	6.993
Cc1cnn(CCNCc2ccc(F)cc2Cl)c1	-82.03
Cc1ccc(-c2nc(CNC(C)CCO)[nH]c2-c2ccccn2)cc1 (stereo unspecified)	85.22

SMILES	Percent Effect [%]
Cc1ccc(N2CCC(C(=O)NC3CCc4nccn4C3)CC2)nc1 (stereo unspecified)	-14.8
CC(C)n1ccnc1C1CCN(C(=O)c2cc[nH]n2)CC1	-87.6
Cn1cnc(S(=O)(=O)N2C[C@@H]3CC[C@H](C2)N(Cc2ccccn2)C3)c1	-132.7
COCCCNC(=O)N1CCC(CNC(=O)c2cnn(C)c2)CC1	-42.86
CC(C)N1CCC2(CC1)CC(NCc1ccccn1)c1ccccc1O2.O=C(O)C(F)(F)F.O=C(O)C(F)(F)F.O=C(O)C(F)(F)F (stereo unspecified)	70.65
Cc1nc(CN2CCCC(NCCOc3ccccc3)C2)no1 (stereo unspecified)	-60.44
COc1ccc(C)cc1CC(=O)N1CC[C@@]2(CCCO2)[C@@H](O)C1	-95.97
NC(=O)c1c(SCCN2CCCCC2)sc2c(O)cc(=O)[nH]c12	1.518
Cc1csc(C2CCCCN2C(=O)CN(C)C2CC2)n1 (stereo unspecified)	-127
Cc1cc(CN2C[C@H]3CCC[C@@]3(COCc3csc(C)n3)C2)no1.O=C(O)C(F)(F)F	11.53
CN(C)C(=O)CN1CCN(Cc2coc(-c3cccc(F)c3)n2)CC1	-61.15
O=C1CC2(CCCC2)CC(=O)N1Cc1nc2ncccn2n1	-57.36
Cc1c(Cl)cccc1S(=O)(=O)NCC(O)c1cccn1C (stereo unspecified)	-3.502
I.c1ccc(Sc2ccc3c(c2)OCO3)c(CNC2=NCCN2)c1	83.34
NC(=O)C1CCN(c2ccc(C(=O)N3CCc4ccccc43)cn2)C1 (stereo unspecified)	-37.49
c1ccc(-c2noc(CCCN3CCCC3Cn3cccn3)n2)cc1 (stereo unspecified)	29.02
Cc1nc(CC2CCCN(Cc3nc(N)c4ccccc4n3)C2)no1 (stereo unspecified)	18.93
CC1CN(C)c2ccccc2CN1C(=O)c1cc(C#N)cn1C (stereo unspecified)	-35.84
COc1c(C)cnc(CN2CCOC(Cn3cc(C)cn3)C2)c1C (stereo unspecified)	-74.84
c1ccc(CO[C@H]2CO[C@@]3(CCCN(Cc4ccncc4)C3)C2)nc1	-35.86
CCCN(Cc1ccccn1)Cc1ccccc1OC	-102.5
C[C@@H]1CN(CCC(=O)NCc2ccccc2Cl)C[C@@]1(O)C1CC1	46.32

SMILES	Percent Effect [%]
COCCN(CC1CCCN(C2Cc3ccccc3C2)C1)C(=O)CO (stereo unspecified)	58.68
COCCC1COC2(CCN(C(=O)c3cccn3C)CC2)C1 (stereo unspecified)	-157.5
Cc1csc(C2CCCCN2C(=O)c2cc(C(C)C)[nH]n2)n1 (stereo unspecified)	75.22
CCCOc1ccccc1CN[C@@H]1CCC[C@H]1Cc1cc(C)no1.O=C(O)CC(O)(CC(=O)O)C(=O)O	84.13
Cc1cc(C(=O)NCc2cccnc2N2CCc3ccccc3C2)[nH]n1	-34.77
Cc1ccccc1CC(=O)N1C[C@@H]2COC[C@]2(CN(C)C)C1.O=C(O)C(F)(F)F	-70.43
CN(C)C(=O)N1CCC2(CCCN(c3ncccn3)C2)C1.O=C(O)C(F)(F)F (stereo unspecified)	-156.2
CC1CN(C(=O)NCCc2nc(C(C)C)no2)CCO1 (stereo unspecified)	-93.77
COc1ccc(C2OC(COc3ccc(C)cc3)=NN2C(C)=O)cc1 (stereo unspecified)	-155.6
Fc1cnc(N2CCCC3(CCN(Cc4ccco4)C3)C2)nc1.O=C(O)C(F)(F)F.O=C(O)C(F)(F)F (stereo unspecified)	77
Cc1noc([C@H]2COC[C@H]3CN(C(=O)Cc4cccs4)C[C@H]32)n1	-60.46
CN(CCCO)C(=O)c1cc(COc2ccc3c(c2)CCCC3)on1	-142.4
CCc1nccn1CCNC1CCN(c2nc3ccc(Cl)cc3s2)CC1	85.53
CCN(CC)C(=O)C1CCN(c2ccc(Cl)cc2C#N)CC1	-152.7
CC(NC(=O)NCc1cscn1)c1ccc(N2CCOCC2)cc1 (stereo unspecified)	-60.07
COCCN(C)C[C@@H]1CN(C(=O)c2ccc(O)c(C)c2)C[C@@H]1CO	-85.42
COc1ccc(NCC(=O)NCC(=O)N2CCCC2)c(C(F)(F)F)c1	-93.16
Cc1ccc(C(=O)N2CCCC3(C2)C(=O)N(C)c2ccccc23)c(=O)[nH]1 (stereo unspecified)	-167.7
